Data on five compounds can be found in PubChem BioAssay (NCI).

What all share (assay): NCI-60 one-dose screen, 48 h (100 = growth as untreated, 0 = no growth, -100 = all killed)
One test concerns K-562 leukemia. Particulars: 10 µM unless noted.
A further test deals with MALME-3M melanoma. Particulars: 10 µM unless noted.
For the next test, the system named is MDA-MB-231 breast. Particulars: 10 µM unless noted.
The test system of another test is RXF 393 renal. Particulars: 10 µM unless noted.
The next test deals with SF-268 CNS. Particulars: 10 µM unless noted.
The subject of a further test is SF-295 CNS. Particulars: 10 µM unless noted.
A further test relates to SF-539 CNS. Particulars: 10 µM unless noted.
In a further test the test system is UACC-257 melanoma. Particulars: 10 µM unless noted.
For the next test, the system named is M14 melanoma. Particulars: 10 µM unless noted.
For another test, the system named is HCT-15 colon. Particulars: 10 µM unless noted.
Another test has as its system HT29 colon. Particulars: 10 µM unless noted.
The test system of a further test is SNB-75 CNS. Particulars: 10 µM unless noted.
Another test concerns SNB-19 CNS. Particulars: 10 µM unless noted.
Another test relates to U251 CNS. Particulars: 10 µM unless noted.
Another test concerns PC-3 prostate. Particulars: 10 µM unless noted.
Another test deals with UACC-62 melanoma. Particulars: 10 µM unless noted.
In the next test the test system is LOX IMVI melanoma. Particulars: 10 µM unless noted.
A further test has as its system SK-MEL-28 melanoma. Particulars: 10 µM.
Another test relates to SK-MEL-2 melanoma. Particulars: 10 µM unless noted.

Structures are written as SMILES. Compounds without any hit were thinned out: in the full panel of roughly 83,000, 20% have a hit.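 Interpretation: 100, growth as untreated; towards 0, rising growth inhibition; 0, no net growth; 0 to -100, cell death. Compounds scoring below 10 were considered active.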 Values without a mark were called inactive. Activity calls are given as the source filed them.

As for `O=c1oc2ccc(I)cc2c(=O)n1-c1ccc(I)cc1F`, the growth is 5.58% (active) with K-562 leukemia; -27.7% (active) in the test on MALME-3M melanoma; -9.68% (active) with MDA-MB-231 breast; -3.51% (active) with RXF 393 renal; 8.4% (active) with SF-268 CNS; -56.6% (active) in the test with SF-295 CNS. Also, the growth in the test on SF-539 CNS was 2.15% (active); in the test on UACC-257 melanoma, -20.3% (active); in the test on M14 melanoma, -2.96% (active); with HCT-15 colon, 2% (active); with HT29 colon, 28.3%; in the test with SNB-75 CNS, -22.6% (active). Moreover, the growth in the test on SNB-19 CNS is 21.2%; in the test with U251 CNS, 1.81% (active); in the test with PC-3 prostate, 3.97% (active); in the test with UACC-62 melanoma, -28.6% (active); with LOX IMVI melanoma it was 4.98% (active); with SK-MEL-28 melanoma, -4.19% (active). For the same compound, in the test with SK-MEL-2 melanoma, the growth was -29.7% (active).
For `O=C(CCc1nnc2sc(Cc3ccccc3Cl)nn12)c1nc2ncccc2[nH]1`, the growth in the test with K-562 leukemia is 102%; in the test on MALME-3M melanoma, 94.4%; in the test with MDA-MB-231 breast it was 73%; in the test on RXF 393 renal it was 104%; in the test with SF-268 CNS, 85.5%; in the test on SF-295 CNS it was 99.6%. In addition, the growth with SF-539 CNS was 94.2%; in the test on UACC-257 melanoma it was 107%; in the test on M14 melanoma, 96.5%; in the test with HCT-15 colon, 98.9%; with HT29 colon, 104%; in the test with SNB-75 CNS, 67.7%. Also, the growth with SNB-19 CNS was 93.3%; with U251 CNS it was 104%; in the test with PC-3 prostate, 85.6%; in the test on UACC-62 melanoma, 83.2%; in the test with LOX IMVI melanoma, 88%; in the test with SK-MEL-28 melanoma, 96.2%. Also, the growth in the test with SK-MEL-2 melanoma was 97.9%.
Turning to `COC(=O)[C@@H]1CCCN1C(=O)[C@H]1CCCN1C(=O)[C@@H](Cc1c[nH]c2ccccc12)NC(=S)Nc1cc(C(F)(F)F)cc(C(F)(F)F)c1`, the growth with K-562 leukemia is 27.6%; in the test on MALME-3M melanoma, 71.1%; in the test with MDA-MB-231 breast it was 25.4%; in the test on RXF 393 renal it was 48.5%; with SF-268 CNS, 38%; with SF-295 CNS, -52.2% (active). Also, the growth was 62% with SF-539 CNS; 69.5% with UACC-257 melanoma; 39.8% in the test with M14 melanoma; 43.5% in the test on HCT-15 colon; 33% with HT29 colon; 46.6% with SNB-75 CNS. Further, the growth was 37.6% with SNB-19 CNS; 32.4% with PC-3 prostate; 48.5% in the test with UACC-62 melanoma; 38.8% in the test with LOX IMVI melanoma; 55.7% in the test on SK-MEL-28 melanoma; 55.3% with SK-MEL-2 melanoma.
In the case of `O=C(Nc1ccc(I)cc1F)c1cc(Br)ccc1O`, the growth in the test on K-562 leukemia is 8.5% (active); in the test with MALME-3M melanoma it was -27.4% (active); in the test with MDA-MB-231 breast it was -21.2% (active); with RXF 393 renal it was 2.4% (active); in the test with SF-268 CNS, 7.21% (active); with SF-295 CNS, -64.9% (active). Moreover, the growth in the test on SF-539 CNS was 0.872% (active); in the test on UACC-257 melanoma it was -18.2% (active); in the test on M14 melanoma, -10.4% (active); in the test on HCT-15 colon it was 0.459% (active); in the test on HT29 colon, 30.4%; with SNB-75 CNS it was -26.1% (active). The growth with SNB-19 CNS was 19%; in the test with U251 CNS it was -14.5% (active); with PC-3 prostate it was 7.44% (active); in the test on UACC-62 melanoma, -19.2% (active); with LOX IMVI melanoma it was 6.07% (active); in the test with SK-MEL-28 melanoma, -3.35% (active). The growth with SK-MEL-2 melanoma was -26.5% (active).
Take `O=c1oc2ccc(F)cc2c(=O)n1-c1ccc(Br)cc1F`: the growth with K-562 leukemia is 6.75% (active); in the test with MALME-3M melanoma, -23% (active); in the test on MDA-MB-231 breast, -22% (active); in the test with RXF 393 renal it was -0.594% (active); with SF-268 CNS, 11.2%; in the test with SF-295 CNS, -50.6% (active). For the same compound, the growth with SF-539 CNS is 2.6% (active); in the test on UACC-257 melanoma, -17.4% (active); in the test with M14 melanoma, -2.25% (active); with HCT-15 colon, 2.89% (active); in the test on HT29 colon it was 32.6%; in the test with SNB-75 CNS, -15.7% (active). The growth in the test with SNB-19 CNS was 17.1%; with U251 CNS, 2.06% (active); in the test with PC-3 prostate, -2.97% (active); in the test with UACC-62 melanoma it was -6.65% (active); in the test with LOX IMVI melanoma it was 13.5%; with SK-MEL-28 melanoma, 11.1%. Also, the growth in the test on SK-MEL-2 melanoma was -30.2% (active).
